Assay [1] in a line: antimalarial activity against Dd2 strain (AID 2302;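 active means growth inhibition above 50% at the single 2 µM test dose, taken to imply half-maximal potency below 2 µM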;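 further: 0% = DMSO untreated growth and 100% = chloroquine plus artemisinin killed control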). The following applies: P. falciparum Dd2 in RBCs, LDH growth readout, 72 h; at 2 µM; stronger effect = higher value.
Assay [2] is described as follows: HepG2 cytotoxicity, primary screen, cytotoxicity control for P. falciparum antimalarial project, cell-based, ATP luminescence (AID 2303;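 active means inhibition above 50%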;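 further: 0% = DMSO wells and 100% = digitonin-killed cells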). The following applies: HepG2 viability, 24-48 h, at 10 µM, stronger effect = higher value.
In assay [3] the target is L-lactate dehydrogenase (Plasmodium falciparum (isolate CDC / Honduras)) (UniProt Q27743). Kind of assay: PfLDH activity inhibition – cell lysate, 3D7 strain, counter-screen for P. falciparum growth inhibition project (AID 2304).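 Further: 0% = vehicle and 100% = reference inhibitor.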 The following applies: P. falciparum 3D7 crude extract, LDH APAD/NBT absorbance; at 2 µM; stronger effect = higher value.
L-lactate dehydrogenase (Plasmodium falciparum (isolate CDC / Honduras)), sequence (Q27743 whole entry, looked up): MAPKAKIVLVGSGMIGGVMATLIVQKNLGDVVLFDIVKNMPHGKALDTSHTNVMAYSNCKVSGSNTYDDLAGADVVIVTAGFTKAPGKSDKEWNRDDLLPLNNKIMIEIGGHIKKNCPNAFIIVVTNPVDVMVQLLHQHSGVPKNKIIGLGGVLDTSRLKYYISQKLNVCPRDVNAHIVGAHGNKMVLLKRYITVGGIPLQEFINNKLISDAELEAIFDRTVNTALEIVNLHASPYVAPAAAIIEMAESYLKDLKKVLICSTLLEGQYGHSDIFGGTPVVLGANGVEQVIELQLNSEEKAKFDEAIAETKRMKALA
Assay [4] in a line: inhibition of 3D7 malaria parasite growth – strain 3D7 (AID 2306).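 Further: 0% = DMSO wells and 100% = chloroquine plus artemisinin control wells.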 The following applies: P. falciparum 3D7 erythrocytic growth, LDH absorbance, 72 h; at 2 µM; stronger effect = higher value.
Assay [5] deals with Calcium-dependent protein kinase 1 (Plasmodium falciparum (isolate 3D7)) (UniProt P62344). Kind of assay: PfCDPK1 kinase inhibitors, biochemical, TCAMS library (AID 1159585; cut-off not given, nearly all actives have IC50 up to about 0.98 µM;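 further: inhibitors leave more ATP so luminescence rises with inhibition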). The following applies: recombinant PfCDPK1, Kinase-Glo ATP depletion luminescence.
Calcium-dependent protein kinase 1 (Plasmodium falciparum (isolate 3D7)), sequence (P62344 whole entry, looked up): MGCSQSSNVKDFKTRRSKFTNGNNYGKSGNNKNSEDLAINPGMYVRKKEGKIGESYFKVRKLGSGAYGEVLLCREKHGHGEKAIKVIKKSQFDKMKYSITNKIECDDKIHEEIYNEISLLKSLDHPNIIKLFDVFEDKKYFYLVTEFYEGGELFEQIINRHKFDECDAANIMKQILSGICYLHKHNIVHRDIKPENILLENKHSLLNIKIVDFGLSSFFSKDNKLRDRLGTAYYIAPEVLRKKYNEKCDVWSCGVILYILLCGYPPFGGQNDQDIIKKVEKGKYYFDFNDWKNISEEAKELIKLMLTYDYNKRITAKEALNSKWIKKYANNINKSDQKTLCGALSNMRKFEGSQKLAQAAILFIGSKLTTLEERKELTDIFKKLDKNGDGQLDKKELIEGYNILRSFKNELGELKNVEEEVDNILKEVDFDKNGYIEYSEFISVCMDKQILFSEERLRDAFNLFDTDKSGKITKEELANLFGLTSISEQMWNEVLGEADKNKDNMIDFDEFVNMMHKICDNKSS
Assay [6] addresses Plasmodium falciparum protein kinase 6 (PK6, PF3D7_1337100) (UniProt Q8IDW1). Description: PfPK6 kinase inhibitors, biochemical, TCAMS library (AID 1159586). The note with it: recombinant PfPK6, Kinase-Glo ATP depletion luminescence. On the technique in general: Kinase-Glo reads ATP consumption through a luciferase reaction.
Assay [7] deals with Protein kinase 7 (PK7), Plasmodium falciparum 3D7 (PF3D7_0213400) (UniProt Q7YTF7). Kind of assay: inhibition of Plasmodium PK7 catalytic activity – biochemical, TCAMS antimalarial set, Kinase-Glo luminescence (AID 1159587). The following applies: recombinant PfPK7, Kinase-Glo ATP depletion luminescence.
Protein kinase 7 (PK7), Plasmodium falciparum 3D7 (PF3D7_0213400), sequence (Q7YTF7 1-343): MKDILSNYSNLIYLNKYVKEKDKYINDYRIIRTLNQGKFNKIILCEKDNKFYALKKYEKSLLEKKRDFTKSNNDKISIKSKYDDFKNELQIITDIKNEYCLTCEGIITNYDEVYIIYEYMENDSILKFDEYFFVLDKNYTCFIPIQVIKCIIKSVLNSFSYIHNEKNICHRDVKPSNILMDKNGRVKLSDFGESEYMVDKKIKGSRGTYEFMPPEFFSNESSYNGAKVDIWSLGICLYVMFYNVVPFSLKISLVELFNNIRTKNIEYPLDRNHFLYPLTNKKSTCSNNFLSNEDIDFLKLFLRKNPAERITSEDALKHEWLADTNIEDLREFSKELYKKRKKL
Assay [8] deals with Calcium-dependent protein kinase 4 (Plasmodium falciparum (isolate 3D7)) (UniProt Q8IBS5). Kind of assay: PfCDPK4 kinase inhibitors, biochemical, TCAMS library (AID 1159588; cut-off not given, nearly all actives have IC50 up to about 0.91 µM). The following applies: recombinant PfCDPK4, Kinase-Glo ATP depletion luminescence.
Calcium-dependent protein kinase 4 (Plasmodium falciparum (isolate 3D7)), sequence (Q8IBS5 whole entry, looked up): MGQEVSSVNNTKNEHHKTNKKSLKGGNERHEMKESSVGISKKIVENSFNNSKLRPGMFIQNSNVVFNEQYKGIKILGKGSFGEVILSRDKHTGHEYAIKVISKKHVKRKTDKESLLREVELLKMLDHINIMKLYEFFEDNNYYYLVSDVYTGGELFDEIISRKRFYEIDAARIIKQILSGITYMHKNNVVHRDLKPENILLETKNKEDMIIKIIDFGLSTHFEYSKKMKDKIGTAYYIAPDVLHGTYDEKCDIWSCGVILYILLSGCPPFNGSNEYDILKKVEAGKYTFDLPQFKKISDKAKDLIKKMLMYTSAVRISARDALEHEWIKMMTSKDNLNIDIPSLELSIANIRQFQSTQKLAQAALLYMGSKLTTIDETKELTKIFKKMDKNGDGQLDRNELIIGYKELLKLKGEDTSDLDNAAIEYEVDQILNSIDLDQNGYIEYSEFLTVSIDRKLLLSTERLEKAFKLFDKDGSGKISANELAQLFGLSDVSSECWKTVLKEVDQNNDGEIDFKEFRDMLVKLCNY

The values below come from PubChem BioAssay.

Values without a mark were called inactive. For some of these results: Potency and affinity values are given separately. The source made the active and inactive calls. Unless noted, how the calls were made is not given here.

Plasmodium falciparum protein kinase 6 (PK6, PF3D7_1337100), sequence (Q8IDW1 1-305): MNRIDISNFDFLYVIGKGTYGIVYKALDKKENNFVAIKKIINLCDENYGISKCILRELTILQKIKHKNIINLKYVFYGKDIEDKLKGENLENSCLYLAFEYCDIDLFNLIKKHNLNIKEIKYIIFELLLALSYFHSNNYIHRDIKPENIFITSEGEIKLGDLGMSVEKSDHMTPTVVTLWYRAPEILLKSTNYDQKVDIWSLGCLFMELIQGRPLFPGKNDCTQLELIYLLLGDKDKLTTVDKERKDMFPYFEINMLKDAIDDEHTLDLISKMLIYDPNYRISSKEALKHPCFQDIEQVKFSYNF

For `COc1ccc2c(NN=Cc3ccc(OC)c4ccccc34)cc(C)nc2c1`, the values for the growth inhibition in assay [1] and in assay [4] were 99% (active) and 101% (active), respectively. Besides, the inhibition (commonly the change of the read-out against control, counted positive when it falls) was 3% in assay [2] and -4% in assay [3]. The result in assay [5], in assay [6], in assay [7] and in assay [8] was inactive.
As to `Cc1[nH]c(C)c(-c2ccc(OCc3ccccc3C(F)(F)F)nc2)c(=O)c1Br`, the growth inhibition in assay [1] was 97% (active); in assay [4], 98% (active). The inhibition in assay [2] was 35%; in assay [3], -6%. In addition, the outcome in assay [5], in assay [6], in assay [7] and in assay [8] was inactive.
For `COc1ccc(-c2ccc(CNCc3ccccc3)cc2)cc1S(=O)(=O)NCCN1CCCC1`, the growth inhibition in assay [1] is 76% (active); in assay [4], 102% (active). Also, the inhibition in assay [2] is 36%; in assay [3], -3%. Further, the outcome in assay [5], in assay [6], in assay [7] and in assay [8] was inactive.
As for `CCn1cnc2c(Nc3cccc([N+](=O)[O-])c3)nc(N3CCC(N4CCCCC4)CC3)nc21`, the results for the growth inhibition in assay [1] and in assay [4] were 35% and 98% (active), respectively. The inhibition was 31% in assay [2] and 3% in assay [3]. The result in assay [5], in assay [6], in assay [7] and in assay [8] was inactive.
Turning to `O=C(NOCc1ccccc1)c1cc(Cl)ccc1O`, the growth inhibition was -1% in assay [1] and 83% (active) in assay [4]. Besides, the figures for the inhibition in assay [2] and in assay [3] were 2% and 5%, respectively. The outcome in assay [5], in assay [6], in assay [7] and in assay [8] was inactive.
In the case of `CCCc1cc(=O)[nH]c(-n2nc(C)cc2NC(=O)c2cc3ccccc3o2)n1`, the growth inhibition was 63% (active) in assay [1] and 90% (active) in assay [4]. The inhibition was 39% in assay [2] and -2% in assay [3]. Besides, the result in assay [5], in assay [6], in assay [7] and in assay [8] was inactive.
Regarding `COc1ccccc1CNC(=O)c1cc(Br)cc(N2CCN(c3ccncc3)CC2)c1`, the values for the growth inhibition in assay [1] and in assay [4] were 76% (active) and 95% (active), respectively. Besides, the inhibition in assay [2] was 43%; in assay [3], 0%. For the same molecule, the outcome in assay [5], in assay [6], in assay [7] and in assay [8] was inactive.
In the case of `Cc1cc(C(=O)Nc2ccc(-c3nc4ccccc4[nH]3)cc2)ccc1[N+](=O)[O-]`, the figures for the growth inhibition in assay [1] and in assay [4] were 47% and 101% (active), respectively. Also, the values for the inhibition in assay [2] and in assay [3] were 55% (active) and 1%, respectively. Besides, the result in assay [5], in assay [6], in assay [7] and in assay [8] was inactive.
Take `CCCCCCn1c(Sc2ccc(C#N)c([N+](=O)[O-])c2)nnc1-c1ccc(Cl)cc1`: the growth inhibition in assay [1] is 48%; in assay [4] it was 93% (active). The inhibition in assay [2] was 23%; in assay [3] it was 0%. Also, the outcome in assay [5], in assay [6], in assay [7] and in assay [8] was inactive.
`Cc1cccc2[nH]c(-c3cccc(-c4cccc(NC(=O)c5ccc(=O)[nH]n5)c4)c3)nc12`: the growth inhibition in assay [1] is 32%; in assay [4] it was 101% (active). Besides, the inhibition is 10% in assay [2] and -1% in assay [3]. The result in assay [5], in assay [6], in assay [7] and in assay [8] was inactive.
For the molecule `Cc1cc(Nc2ccncc2)n2nc(C)c(-c3ccc(Cl)cc3)c2n1`, the growth inhibition was 99% (active) in assay [1] and 101% (active) in assay [4]. The inhibition is -9% in assay [2] and 2% in assay [3]. Also, the result in assay [5], in assay [6], in assay [7] and in assay [8] was inactive.
As for `O=C(Nc1ccc(C(F)(F)F)cc1)NC1CCN(c2ccnc3cc(Cl)ccc23)C1` (stereo not given), the growth inhibition in assay [1] is 99% (active); in assay [4] it was 102% (active). The inhibition is 20% in assay [2] and -2% in assay [3]. In addition, the outcome in assay [5], in assay [6], in assay [7] and in assay [8] was inactive.
For `CNC(=O)NC1=NC(C)(C)N(OCCCOc2cc(Cl)c(Cl)cc2Cl)C(N)=N1`, the growth inhibition is 2% in assay [1] and 97% (active) in assay [4]. In addition, the inhibition is 7% in assay [2] and -3% in assay [3]. Further, the result in assay [5], in assay [6], in assay [7] and in assay [8] was inactive.
Turning to `O=C(Nc1ccc(Cl)cc1)Nc1cccc(-c2cccc(-c3nc4ccc(C(F)(F)F)cc4[nH]3)c2)c1`, the figures for the growth inhibition in assay [1] and in assay [4] were 97% (active) and 99% (active), respectively. Besides, the results for the inhibition in assay [2] and in assay [3] were 87% (active) and 1%, respectively. The result in assay [5], in assay [6], in assay [7] and in assay [8] was inactive.
Consider `COc1ccc(-c2ccccc2CNC2Cc3ccccc3C2)cc1S(=O)(=O)NCCN1CCCC1`, for which the figures for the growth inhibition in assay [1] and in assay [4] were 47% and 96% (active), respectively. In addition, the figures for the inhibition in assay [2] and in assay [3] were 18% and -3%, respectively. In addition, the result in assay [5], in assay [6], in assay [7] and in assay [8] was inactive.
Turning to `Oc1ccccc1CNCC12CC3CC(CC(C3)C1)C2`, the growth inhibition was 99% (active) in assay [1] and 98% (active) in assay [4]. Moreover, the inhibition in assay [2] was -4%; in assay [3] it was 5%. Besides, the outcome in assay [5], in assay [6], in assay [7] and in assay [8] was inactive.
For the molecule `COc1ccc(NC(=O)NC2CCN(CCCCCNC(=O)/C=C/c3ccc(Cl)c(Cl)c3)CC2)cc1`, the results for the growth inhibition in assay [1] and in assay [4] were 1% and 96% (active), respectively. The values for the inhibition in assay [2] and in assay [3] were 5% and 0%, respectively. Besides, the result in assay [5], in assay [6], in assay [7] and in assay [8] was inactive.
Consider `Cc1nc(C)c(CC(=O)Nc2cccc(-c3cccc(-c4nc5c(C)cccc5[nH]4)c3)c2)s1`, for which the figures for the growth inhibition in assay [1] and in assay [4] were 35% and 92% (active), respectively. Further, the inhibition in assay [2] was 43%; in assay [3], -6%. Besides, the result in assay [5], in assay [6], in assay [7] and in assay [8] was inactive.
On to `Brc1ccc(Nc2nc(NCC3CCCO3)c3ccccc3n2)cc1` (stereo not given), for which the figures for the growth inhibition in assay [1] and in assay [4] were 99% (active) and 100% (active), respectively. Further, the results for the inhibition in assay [2] and in assay [3] were 13% and -3%, respectively. Also, the outcome in assay [5], in assay [6], in assay [7] and in assay [8] was inactive.
Regarding `COc1ccc2nccc([C@@H](O)CN3CCC(NC(=O)c4nc(Cl)c(Cl)c(N)c4Cl)CC3)c2c1`, the growth inhibition in assay [1] was 17%; in assay [4] it was 87% (active). Further, the inhibition in assay [2] is 16%; in assay [3], 2%. Also, the result in assay [5], in assay [6], in assay [7] and in assay [8] was inactive.
